# Results from paper PMC5540273 (PLoS ONE, 2017).
# Tested on: T1, YES
# T1 construct: gene YES1
# Conditions: concentration: 1 μM, replicates: in singlicate; n = 1
# 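Further: KINOMEscan kinase panel screen.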
row,SMILES,%Inh [%]
1,O=C(Nc1cccc(-c2nn3ccccc3c2-c2ccnc(Nc3cccc(F)c3)n2)c1)c1c(F)ccc(F)c1Cl [GSK357952],98.7
2,c1ccc(-c2cnc3nccnn23)cc1 [AH20685],0
3,CN(c1ccc(NC(=O)Nc2cc(C(F)(F)F)ccc2F)cc1)c1ccnc(Nc2ccc(S(N)(=O)=O)cc2)n1 [GW809893],80
4,O=C(Nc1n[nH]c2cc(-c3ccoc3)ccc12)C1CC1 [SB-738481],3
5,C[C@@H]1CC[C@@H](C(=O)Nc2ccccc2)CN1c1cc(-c2ccc3c(N)n[nH]c3c2)nc(N)n1 [GSK2286062],0
6,O=C(Nc1cccc(-c2nn3ncccc3c2-c2ccnc(Nc3ccccc3)n2)c1)c1c(F)cccc1F [GSK198271],99.5
7,COc1cccc(NC(=O)NC2CCN(c3ccnc(Nc4cc(OC)c(OC)c(OC)c4)n3)C2)c1 (centres unmarked) [GSK1379763],1
8,CN1CCN(CCCNc2nccc(-c3c(-c4ccc(F)cc4)nn4cc(C(F)(F)F)ccc34)n2)CC1 [GW621581],1
9,Nc1n[nH]c2cnc(-c3ccccc3)cc12 [SB-642124],24
10,Cc1occc1-c1ncc(OC[C@@H](N)Cc2c[nH]c3ccccc23)cc1-c1ccc2[nH]nc(C)c2c1.O=C(O)C(F)(F)F [GSK682037],38
11,Cl.NC(=O)c1cccc(Nc2nccc(Nc3ccc(Oc4c(Cl)cccc4Cl)c(Cl)c3)n2)c1 [GW659009],39
12,CCCCc1nn2ncccc2c1-c1ccnc(Nc2ccc(N3CCN(C)CC3)cc2)n1 [GW684941],81
13,CCc1ccc(-c2ccc3c(c2)-c2c(cnn2C)S(=O)(=O)N3C)cc1,0
14,c1ccc(-c2n[nH]cc2Nc2ccnc3ccccc23)nc1 [GW694077],0
15,c1ccc(Oc2ccc(Nc3ccnc4cc(-c5ccc(CNCCN6CCOCC6)o5)ccc34)cc2)nc1 [GW567145],48
16,Cn1cc(-c2[nH]c3cc(NC(=O)[C@H](N)C4CCCCC4)cc4c3c2C=NNC4=O)cn1,88

row,SMILES,%Inh [%]
1,FC(F)(F)c1ccc(/C=C/c2cncnc2Nc2ccc3[nH]c(Cc4ccccc4)nc3c2)cc1 [GW709199],0
2,COc1cc2c(cc1OCCN1CCNCC1)ncc1c3ccc(C#N)cc3[nH]c21,0
3,CC(=O)N1CCN(c2ccc(Nc3nccc(-c4sc(C(C)C)nc4-c4cccc(NS(=O)(=O)c5cccc(Cl)c5)c4)n3)cn2)CC1 [GSK1660437],92.4
4,Cc1ccc(F)c(C(=O)Nc2cccc(-c3nn4ccccc4c3-c3ccnc(Nc4cccc(F)c4)n3)c2)c1F [GSK361061],95.3
5,Cc1cccc(NC(=O)Nc2ccc(Oc3ncnc4ccn(C)c34)cc2)c1,0
6,COc1cc(Nc2nccc(N3CCC(NC(=O)Nc4cccc(C(C)=O)c4)C3)n2)cc(OC)c1OC (centres unmarked) [GSK1379753],12
7,C[C@@H](Oc1cc(-n2cnc3cc(-c4ccnc(NCCS(C)(=O)=O)c4)ccc32)sc1C(N)=O)c1ccccc1Cl [GSK907232],47
8,COC(=O)Nc1nc2cc(Oc3ccc(NC(=O)Nc4cc(C(F)(F)F)ccc4F)cn3)ccc2[nH]1.Cl.Cl [GW681170],24
9,Nc1ncnc2c1nc(-c1ccccc1)n2-c1ccccc1 [SKF-97293],0
10,NCCCC(NC(=O)c1cc(Br)c(-c2ccnc3[nH]ccc23)s1)c1ccccc1.O=C(O)C(F)(F)F.O=C(O)C(F)(F)F (centres unmarked) [GSK1287544],0
11,CSc1cccc2c(-c3ccncn3)c(-c3ccc(F)cc3)nn12 [GW514786],4
12,CC(C)c1nc(-c2cccc(NS(=O)(=O)c3c(F)cccc3F)c2F)c(-c2ccnc(Nc3ccc(N4CCOCC4)nc3)n2)s1 [GSK2008607],99.6
13,Cc1cccc(Nc2nc(N[C@H]3CCNC3)ncc2C(N)=O)c1.Cl [GSK2197149],41
14,Nc1ncc(-c2ccc3nccc(-c4ccncc4)c3c2)cc1S(=O)(=O)N1CCOCC1 [GSK1627798],0
15,COc1ccc(CNC(=O)NC2CCN(c3ccnc(Nc4ccc(F)cc4)n3)CC2)cc1 [GSK1379788],0
16,O=C(Nc1n[nH]c2nc(-c3ccc(O)cc3)ccc12)C1CC1 [SB-710363],0
